Results as given in PubChem BioAssay (NCATS).
Records with an inconclusive call do not appear. The source made the active and inactive calls. Calls come from the whole dose curve; as a rule, active = well fitted cell-killing curve with a large enough effect; inconclusive = small, poorly fitted or top-dose-only effect, or effect the other way; inactive = flat fitted curve, though single readings scatter.

test system: OV90; assay: Primary qHTS to identify gynecologic anti-cancer compounds using libraries of approved drugs and bioactive compounds (AID 1345084); settings: Gynecologic cancer cell panel viability, ATPlite luminescence, 48 h; series mostly up to 57.5 µM; activity change, negative = cytotoxicity: at the top concentration; note: nearly all actives have a fitted effect of over 55% in size
Outline: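 Cells, 1,000 per well, were allowed to settle for 16 h at 37 C before compound addition. Five concentrations were tested for 48 h, and viability was read by ATPlite luminescence after 15 min at room temperature.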
% is set by controls: 0 for no effect and ±100 for the full control effect; potency is the fitted concentration of half-maximal effect.

| SMILES | Potency | activity change, negative = cytotoxicity |
| --- | --- | --- |
| CC(=O)Nc1ccc(C(=O)Nc2ccccc2N)cc1 | 3.98 µM (active) |  |
| CCOC(=O)CCC(=O)O[C@H]1[C@H](O[C@@H]2[C@@H](C)[C@H](O[C@H]3C[C@@](C)(OC)[C@@H](O)[C@H](C)O3)[C@@H](C)C(=O)O[C@H](CC)[C@@](C)(O)[C@H](O)[C@@H](C)C(=O)[C@H](C)CC2(C)O)O[C@H](C)C[C@@H]1N(C)C (stereo partly drawn) |  | 2.18% (inactive) |
| CCC(=O)Nc1cccc(Oc2nc(Nc3ccc(N4CCN(C)CC4)cc3OC)ncc2Cl)c1 |  | 3.73% (inactive) |
| Cc1cc(CN)cc(C)c1NC(=O)c1ccc(-c2cc(Cl)ccc2Cl)o1 |  | -25.6% (inactive) |
| C=C1C(=O)O[C@@H]2C[C@@]3(C)CCC[C@H](C)C3=C[C@H]12 |  | -6.52% (inactive) |
| C=C1C(=O)O[C@@H]2[C@H]1[C@H](O)C[C@]1(C)[C@@H](O)CC=C(C)[C@@H]21 |  | -9.23% (inactive) |
| CC(C)c1ccc(NC(=O)C(c2ccccc2)N(C)C(=O)Cc2c[nH]c3ccccc23)cc1 (stereo not drawn) |  | -13.5% (inactive) |
| O=C(Nc1cccc(C(F)(F)F)c1)c1ccccc1NCc1ccncc1 |  | -0.378% (inactive) |
| Cc1cc(C)c(NC(=O)N(Cc2ccc3c(c2)Cc2ccccc2-3)C2CCCCCC2)c(C)c1 |  | -20.6% (inactive) |
| CN(Cc1ccc(C(=O)O)cc1)c1ccc(OCc2c(-c3c(Cl)cccc3Cl)noc2C2CC2)nc1C(F)(F)F |  | 12.7% (inactive) |
| C[N+]1(C)[C@@H]2CC[C@H]1CC(OC(=O)C(O)c1ccccc1)C2 (stereo partly drawn) |  | 6.41% (inactive) |
| CC1CCN(c2cc(NC(=O)c3ccccc3)ncn2)CC1 |  | 12.6% (inactive) |
| CCC(=O)c1cc(-c2ccc(Cl)cc2)n(-c2ccc(S(N)(=O)=O)cc2)c1C |  | 3.73% (inactive) |
